Out of some 69,000 compounds screened, about 8,600 (12%) showed an effect of 50% or more. What follows is part of a selection rich in strong results, with near analogues and random picks from the rest.

The experiment concerns Plasmodium berghei. The experiment can be described thus: Screen against P. berghei liver stage (PbLuc), transformed with Luciferase, at 10uM. As to conditions: tested at 10 uM. The format is functional, HepG2.
For the compound `CNC(=O)CN(C)C(=O)c1cc(Cl)c(I)cc1OC`, the INHIBITION is recorded as 45.2%.
With `Nc1nc2c(c(NCc3ccncc3)n1)CCCC2`, the INHIBITION is on record as -68.2%.
Regarding `NC(=O)N1CCC(NCc2cc(Br)ccc2Cl)CC1`, the INHIBITION was 34.7%.
To `O=C(NC1CC1)c1cnc2n1CCCC2` belongs -40.6%; to `COCCN1CCC(CNC(=O)Nc2ccc(F)c(Cl)c2)C1` (stereo unspecified), 7.44%; to `O=C(c1ccc(NC2CC2)nc1)N1CCCC(n2ccnc2)C1` (stereo unspecified), 31.32%.
Turning to `CN1CCOC(CNCc2ccccc2OCc2ccccn2)C1` (stereo unspecified), the INHIBITION is listed as -10.193%.
With `CC(=O)N(C)c1nc(CN2CCCC2Cn2nc(C)cc2C)cs1` (stereo unspecified), the INHIBITION came to -14.7%.
With `COc1ccc(C(=O)C2CCCN(c3nccc(N)n3)C2)c(C)c1` (stereo unspecified), the INHIBITION is listed as 51.2%.
As to `COc1nn(C)c2c1CCCN(S(=O)(=O)c1cccc(F)c1)C2`, the INHIBITION is given as -31.3%.
For `CCCS(=O)(=O)NCC(O)c1c(Cl)cccc1Cl` (stereo unspecified), the INHIBITION turned out to be 0.87%.
Consider `O=C(Cc1ccsc1)N1CCN(CC2CC2)c2ncccc2C1`, for which the INHIBITION was 29.4%.
As for `Cc1noc(CNC(=O)NCC2(C)CCCc3ccccc32)n1` (stereo unspecified), the INHIBITION was 6.29%.
To `CCCn1nc2c(cc1=O)CN(CC(=O)N(C)c1nccs1)CC2` belongs 9.56%; to `CN(C)c1ccc(C(=O)N2CCCC2c2noc(C3CC3)n2)nn1` (stereo unspecified), 3.263%.
Under `Cc1cc(NCc2ccccc2)nc2[nH]nc(N)c12` stands -0.232%; under `Cc1nn(C)c(C)c1C1COCCN1C(=O)CC(C)(C)C` (stereo unspecified), 62.2%; under `O=C(Cc1cccnc1)N1CCC2(CCN(C3CCOC3)CC2)C1` (stereo unspecified), -1.83%.
Regarding `COCCN1C(=O)CCC12CCC(NCc1cccnc1OC)CC2` (stereo unspecified), the INHIBITION was 34.6%.
For `CS(=O)(=O)c1ccc(NCc2ccc(F)cc2)cn1`, the INHIBITION is -32.7%.
On to `Cc1ccc(C(=O)N2CCC3(CCN3Cc3ccc(F)cc3)C2)cn1` (stereo unspecified), for which the INHIBITION was 62.9%.
Turning to `CCN(c1ccc(C(=O)N2CCCCCC2)cc1)S(=O)(=O)CC`, the INHIBITION came out at 3.77%.
Under `O=S(=O)(c1ccc(Cl)cc1)N1CCN(CCCn2ccnc2)CC1` stands 76.7%; under `Cc1cncc(Oc2ccc(CO)cc2)n1`, 44.3%; under `CC(C)C(C)(C#N)NC(=O)CN1CCCN(Cc2ccccc2F)CC1` (stereo unspecified), 82.4%.
To `Cc1cnn(CC2CCCCN2Cc2nnsc2Cl)c1` (stereo unspecified) belongs -17.6%.
As to `OCCn1cc(CN2CCN(CCOc3ccccc3)CC2)cn1`, the INHIBITION is 37.5%.
Take `CN(CC1(O)CCCC1)C(=O)c1cccc(Nc2cnccn2)c1`: the INHIBITION is on record as 22%.
On to `Cn1ncc2c(NCCOCc3ccccc3)nc(C3CCCC3)nc21`, for which the INHIBITION is 71.2%.
Take `COCc1ncn2c1CN(S(=O)(=O)Cc1ccc(C)cc1)CC2`: the INHIBITION is -0.55%.
With `Cc1nn(C)c2c(NCCCn3cccn3)nc(C(C)C)nc12`, the INHIBITION came to 62.3%.
As to `CN(C)C(=O)COC[C@H]1CC[C@@H]2[C@@H](CCN2Cc2ccco2)O1`, the INHIBITION is listed as -11.6%.
With `CCOc1nnc(CN2CCCC(c3nc4ccccc4[nH]3)C2)s1` (stereo unspecified), the INHIBITION is listed as 22.8%.
With `CCOC(=O)NCCC(=O)NCc1ccnc(Oc2ccc(F)cc2)c1`, the INHIBITION stood at 21.5%.
Under `COCC(=O)N1CCCC1c1nc(O)cc(C(C)C)n1` (stereo unspecified) stands 0.301%; under `O=C(NCC1(COc2cnccn2)C[C@@H](O)[C@@H](O)C1)C1CCOCC1` (stereo partly specified), -0.813%.
Under `NC(=O)c1cnc(NC2CC2)nc1CCNC(=O)CC1CCCC1` stands 31.3%; under `COCCN1CCc2cc(C(=O)O)c(NCC3CC3)nc2CC1`, -17.2%; under `CCSCc1cccc(NCc2cccnc2)c1`, 61.6%.
Turning to `CCCn1cc(-c2cc(C(=O)N(C)C)c3ccc(OC)cc3n2)cn1`, the INHIBITION is given as 29.85%.
To `CN1CCCC(c2cccc(CCC(=O)NCC3(C)COC3)n2)C1` (stereo unspecified) belongs 13%.
Under `O=C(Nc1ccncc1)N(CCO)Cc1ccsc1` stands -42.2%; under `CN(CC(=O)NC1CC1)C(=O)c1csc(Br)c1`, 37.2%; under `CC(c1ccco1)N(C(=O)c1cc2c([nH]c1=O)CCCC2=O)C1CC1` (stereo unspecified), -65.3%.
Consider `Cc1cccc(CNC(Cc2ccsc2)c2nccs2)n1` (stereo unspecified), for which the INHIBITION is on record as -24.4%.
To `O=C(NCc1cccs1)C1CNCC12CCOCC2` (stereo unspecified) belongs -30.1%.
Turning to `CN1CCOC(CNC(=O)C2(c3cccc(Cl)c3)CC2)C1` (stereo unspecified), the INHIBITION is reported as 0.348%.
Regarding `CC(=O)N(C)Cc1ccccc1NCc1c(C)noc1C`, the INHIBITION stood at -16.1%.
Under `CC(Oc1cccc(Cl)c1)C(=O)Nc1cnn(CCN(C)C)c1` (stereo unspecified) stands 60%; under `CCCS(=O)(=O)CC(=O)Nc1cc(CC(C)(C)C)n[nH]1`, -45.9%.
On to `O=C(NC1(c2cccc(F)c2)CCOCC1)c1cc[nH]n1`, for which the INHIBITION is listed as 13.5%.
With `N#Cc1ccc(CS(=O)(=O)NC(=O)c2ccc(C#N)cc2)cc1`, the INHIBITION was found to be -6.52%.
As to `O=c1[nH]c(-c2ccccn2)nc2c1CCN(S(=O)(=O)N1CCCC1)C2`, the INHIBITION is 7.92%.
As to `CN1CCN(C(=O)c2cc(-c3cnc(N4CCCC4)nc3)cn2C)CC1`, the INHIBITION is listed as -2.17%.
Under `CN(Cc1noc(C(C)(C)C)n1)CC1CCN(CCO)CC1` stands 37.5%.
Regarding `O=C(Nc1ccc2c(c1)OCCO2)N1CCCN(Cc2cccs2)CC1`, the INHIBITION is -14.1%.
In the case of `CN(C)c1cccc(C(=O)N2C[C@@H]3CC[C@H]2CN(C(=O)C2CCC2)C3)c1`, the INHIBITION is on record as 50.3%.
Consider `O=C1CCc2cc(NC(=O)N3CCCN(Cc4cccs4)CC3)ccc21`, for which the INHIBITION came to 53.8%.
To `O=C(C1CCC2(CCN(c3nncs3)CC2)CO1)N1CCCC1` (stereo unspecified) belongs 57.1%; to `OC(CN1CCC(c2ccn[nH]2)CC1)c1ccc(F)cc1` (stereo unspecified), -12.2%.
Under `Cn1cnc2c1CCN(Cc1csc(-c3ccco3)n1)C2` stands 5.8%.
On to `COCC(=O)N1C[C@@H](c2cc(O)nc(C)n2)[C@H](c2ccccc2F)C1`, for which the INHIBITION was found to be 24.49%.
To `CCCNC(=O)Cn1nc(C(C)C)c2cnn(C(C)(C)C)c2c1=O` belongs -7.35%; to `CS(=O)(=O)N1CCCC(Cc2cnc(Br)cn2)C1` (stereo unspecified), 26.7%.
On to `CC(O)CN1CCC(CNCc2cccc(Cl)c2)CC1` (stereo unspecified), for which the INHIBITION is reported as 24%.
With `Cn1ccnc1C(=O)N[C@@H]1CN(Cc2ccoc2)[C@@H]2CCCO[C@@H]21`, the INHIBITION stood at 29.4%.

These data come from ChEMBL document CHEMBL4513216, “Probing the Open Global Health Chemical Diversity Library for Multistage-Active Starting Points for Next-Generation Antimalarials” (ACS Infect Dis, 2020).
